KB-3-1 cytotox – KB-3-1 parental cell cytotoxicity. KB-3-1 viability, CellTiter-Glo ATP luminescence, 72 h. Potency, µM (titrated, usually from 46.1 µM), usual class: cytotoxic. 400,000 tested, 1.4% active; also: potency is read from the fitted curve at half-maximal effect; % is scaled to controls: 0 for no effect and ±100 for the full control effect; nearly all actives have a fitted effect of over 60% in size
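Parental KB-3-1 adenocarcinoma cells in phenol-red-free DMEM with 10% FBS were pin-treated with compounds at several concentrations, incubated 72 h at 37 °C, and viability read by CellTiter-Glo luminescence; concentration-effect curves were fitted after normalization.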
IL1B secr inh – inflammasome signaling inhibition, IL-1 beta readout. AID 743279. activity change, % at 57.5 µM. 360,000 tested, 4.7% active. THP-1 LPS/ATP IL-1B secretion, AlphaLISA, 16 h; hits give low values; in the data active = activity change below about -50%; inconclusive = mostly about -30% to -49%; also: % is scaled to controls: 0 for no effect and ±100 for the full control effect
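Secreted IL-1B measured by AlphaLISA bead assay after 16 h compound exposure of THP-1 cells; compounds (final up to 57.5 uM) added 1 h before LPS (250 ng/mL) and ATP (1.25 mM) stimulation; lower signal means less secretion.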
KB-V1 MDR tox – KB-V1 MDR subline cytotoxicity; KB-V1 MDR cells viability, CellTiter-Glo, 72 h; Potency, µM (highest dose often 46.1 µM), actives largely listed as cytotoxic; 400,000 tested, 3.4% active; also: potency is read from the fitted curve at half-maximal effect; % is scaled to controls: 0 for no effect and ±100 for the full control effect; nearly all actives have a fitted effect of over 60% in size
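Luminescent ATP read-out (CellTiter-Glo, 10 min) measures survival of drug-selected KB-V1 MDR cells after 72 h, 37 degrees C compound exposure. Medium: phenol-red-free DMEM, 10% FBS. Values from fitted concentration-response curves.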
MCF10A rereplic – inducers of DNA re-replication in MCF 10A breast cells; 350,000 tested, 2.9% active; MCF 10A DNA re-replication, Hoechst nuclear intensity, 48 h; Potency, µM (top dose mostly 46.1 µM), inactives show at the top dose activity, positive = re-replication, usual class: activators; also: potency is read from the fitted curve at half-maximal effect; % of control where 0% means no effect; nearly all actives have a fitted effect of over 50% in size
SW480 rereplic – induces DNA re-replication in SW480 colon adenocarcinoma cells; SW480 DNA re-replication, Hoechst DNA content imaging, 48 h; Potency, µM (highest dose often 46.1 µM), for inactives: top-dose re-replication activation, most hits filed as activators; 340,000 tested, 1.8% active; AID 624297; also: potency is read from the fitted curve at half-maximal effect; % of control where 0% means no effect; nearly all actives have a fitted effect of over 55% in size
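First, 250 cells per well were seeded. Next, compound or vehicle (23 nL) was pinned in, plates sat 48 hr at 37 C. Finally Hoechst was added for 40 min before fluorescence scanning.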
Numbers without * were called inactive; [ ] = remark or other dose. Rows were chosen to be rich in hits. Some 9.9% of all compounds tested hit in one or more screens of this group. Unless noted, calls follow the shape of the dose curve; as a rule, active = well fitted curve in the direction sought with a large enough effect; inconclusive = small, poorly fitted or top-dose-only effect, or another doubt; inactive = no such curve, though single readings can be large; an effect the other way counts as inactive or inconclusive.

Results for O=C(CN1C(=O)NC2(CCCC2)C1=O)N1CCN(S(=O)(=O)c2ccccc2[N+](=O)[O-])CC1 ?
KB-3-1 cytotox: inactive; IL1B secr inh: -8.2; KB-V1 MDR tox: inactive; MCF10A rereplic: -0.4%; SW480 rereplic: -37.1%

How did Cc1ccc(S(=O)(=O)N2CCOCC2)cc1NS(=O)(=O)c1ccc(F)c(F)c1 do in these assays?
KB-3-1 cytotox: inactive; IL1B secr inh: 51.3; KB-V1 MDR tox: inactive; MCF10A rereplic: -2.9%; SW480 rereplic: 3.2%

What do the screens show for `O=C(Nc1nnc(-c2ccccc2F)s1)Nc1ccccc1F`?
KB-3-1 cytotox: inactive; IL1B secr inh: -8.7; KB-V1 MDR tox: inactive; MCF10A rereplic: 1.0%; SW480 rereplic: -1.0%

Results for Cc1ccc(OCCCCCCN2CCNCC2)c(Br)c1 ?
KB-3-1 cytotox: inactive; IL1B secr inh: -89.0*; KB-V1 MDR tox: inactive; MCF10A rereplic: inconclusive; SW480 rereplic: inconclusive

How did CCOC(=O)N1CCC(N(CCOC)C(=O)Nc2ccc(Cl)c(Cl)c2)CC1 do in these assays?
KB-3-1 cytotox: inactive; IL1B secr inh: -62.8*; KB-V1 MDR tox: inconclusive; MCF10A rereplic: 28.8%; SW480 rereplic: 15.3%

Results for Cc1ccc(CSCCNC(=O)c2ccc(Cl)c(S(=O)(=O)N3CCOCC3)c2)cc1 ?
KB-3-1 cytotox: 20.6µM*; IL1B secr inh: -10.2; KB-V1 MDR tox: 3.66µM*; MCF10A rereplic: 6.8%; SW480 rereplic: 1.1%

Results for CC(C)(CO)NCc1cccc(OCc2ccc(Cl)cc2)c1 ?
KB-3-1 cytotox: inconclusive; IL1B secr inh: inconclusive; KB-V1 MDR tox: inconclusive; MCF10A rereplic: 10.0%; SW480 rereplic: 0.9%

What do the screens show for `Cc1cccnc1C(NC(=O)C1CCN(CCOc2ccc(F)cc2)CC1)c1ccc(Cl)cc1` (stereo not drawn)?
KB-3-1 cytotox: inactive; IL1B secr inh: -69.3*; KB-V1 MDR tox: inactive

How did COCCNC(=O)Cn1cc(S(=O)(=O)N2CCN(c3ccccc3F)CC2)c2ccccc2c1=O do in these assays?
KB-3-1 cytotox: inactive; IL1B secr inh: -6.0; KB-V1 MDR tox: inactive; MCF10A rereplic: -13.1%; SW480 rereplic: -13.9%

Results for O=C1CCCc2cc3c(cc21)CC1(C3)Cc2cc3c(cc2C1)C(=O)CCC3 ?
KB-3-1 cytotox: 6.51µM*; IL1B secr inh: 0.0; KB-V1 MDR tox: inactive; MCF10A rereplic: 3.26µM*; SW480 rereplic: 5.8µM*

What do the screens show for `CCCSc1nn2c(=O)c3ccccc3nc2s1`?
KB-3-1 cytotox: inactive; IL1B secr inh: 14.7; KB-V1 MDR tox: inactive; MCF10A rereplic: 0.3%; SW480 rereplic: -3.7%

How did COc1ccc2oc(C(=O)OCC(=O)N3CCC(C)CC3)c(C)c2c1 do in these assays?
KB-3-1 cytotox: inactive; IL1B secr inh: -55.3*; KB-V1 MDR tox: inactive; MCF10A rereplic: -0.8%; SW480 rereplic: -3.5%

Results for COc1cc(C(=O)OCCN2CCCCC2)ccc1O ?
KB-3-1 cytotox: inactive; IL1B secr inh: -1.8; KB-V1 MDR tox: inactive; MCF10A rereplic: 6.1%; SW480 rereplic: -1.4%

Results for CSc1nc(N)nc(SCC(=O)Nc2cccc(F)c2)c1C#N ?
KB-3-1 cytotox: inconclusive; IL1B secr inh: -13.3; KB-V1 MDR tox: 2.31µM*; MCF10A rereplic: inconclusive; SW480 rereplic: inconclusive

What do the screens show for `O=C(CCN1C(=O)/C(=C\c2ccccc2)SC1=S)NCCCN1CCOCC1`?
KB-3-1 cytotox: inactive; IL1B secr inh: -27.0; KB-V1 MDR tox: inconclusive; MCF10A rereplic: inconclusive; SW480 rereplic: -2.0%

How did CCOC(=O)c1[nH]c(C)c(C(=O)Nc2cc(Cl)ccc2C)c1C do in these assays?
KB-3-1 cytotox: inconclusive; IL1B secr inh: 49.0; KB-V1 MDR tox: 0.461µM*; MCF10A rereplic: inconclusive; SW480 rereplic: 0.82µM*

Results for CC(O)(c1ccc(F)c(F)c1)c1nc(-c2ccc(S(C)(=O)=O)cc2)cs1 (stereo not drawn) ?
KB-3-1 cytotox: inconclusive; IL1B secr inh: 2.7; KB-V1 MDR tox: 20.6µM*

What do the screens show for `Cc1nc(NCCc2ccccc2)c2oc3ccccc3c2n1`?
KB-3-1 cytotox: inconclusive; IL1B secr inh: 2.0; KB-V1 MDR tox: 23.1µM*; MCF10A rereplic: -180.3%[0.0737 µM]; SW480 rereplic: 1.7%

Results for Cc1ccc2nc3cc([N+](=O)[O-])cc([N+](=O)[O-])c3cc2c1 ?
KB-3-1 cytotox: inconclusive; IL1B secr inh: -72.7*; KB-V1 MDR tox: inconclusive; MCF10A rereplic: inconclusive; SW480 rereplic: 0.651µM*

Screening data deposited in PubChem by National Center for Advancing Translational Sciences (NCATS).
